Screening data deposited in PubChem BioAssay by National Center for Advancing Translational Sciences (NCATS).
In the library only some 6.2% were active in any assay of this set; here they are far more common.
MARV entry inh: blocks Marburg virus binding to or entry into cells | Marburg virus pseudotyped entry inhibition, cell reporter | Potency, µM (titrated, usually from 37.8 µM), for the others: top-dose activity change, negative = inhibition, most hits filed as inhibitors | hit rate 1.8% among 300,000 | AID 540276; calls by dose curve; tested in HEK293 cells; also: potency is read from the fitted curve at half-maximal effect
HCMV inh: inhibitors of human cytomegalovirus | HFF cells, HCMV-luciferase reporter, 72 h; hits give low values | activity change, negative = inhibition, % at 57.5 µM | hit rate 4.5% among 410,000 | AID 1259415; in the data active = activity change below about -60%; inconclusive = no clear call, values can overlap the other calls; inactive = above about -39%
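Cell-based, HFFs, 1000 cells/well, 16 h 37C; cpds in DMSO + HCMV-luc, MOI 1 PFU/cell; 72 h 37C; OneGlo luminescence after 5 min RT; norm. to buffer vs Salinomycin 10uM.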
Lassa entry inh: Lassa virus entry inhibition. hit rate 1.2% among 300,000. Lassa virus pseudotype entry inhibition, cell reporter. AID 540256. Potency, µM (doses to about 37.9 µM), for the others: at the highest dose activity change, negative = inhibition, actives largely listed as inhibitors; calls by dose curve; tested in HEK293 cells; also: potency is read from the fitted curve at half-maximal effect; nearly all actives have a fitted effect of over 50% in size
FMDV antiviral: foot and mouth disease virus antiviral activity | FMDV antiviral cell-based qHTS | Potency, µM (series often up to 57.9 µM), for inactives: top-dose activity change, negative = inhibition, usual class: inhibitors | hit rate 1.2% among 410,000 | AID 1159524; calls by dose curve; tested in HEK293T cells; also: read-out not given here; potency is read from the fitted curve at half-maximal effect; nearly all actives have a fitted effect of over 45% in size
The depositor's hits bear a star; ? = inconclusive; · = no result shown; + = active, no number; [ ] = remark or other dose. % is scaled to controls: 0 for no effect and ±100 for the full control effect.

SMILES	MARV entry inh	HCMV inh	Lassa entry inh	FMDV antiviral
COc1ccccc1OCC(=O)Nc1ccc(S(=O)(=O)N2CCCCCC2)cc1	?	81	8%	·
O=C(CN1C(=O)S/C(=C\c2ccc(O)cc2)C1=O)c1ccccc1	-27%[46.1 µM]	?	13%	10%
O=C1NC2C(=CC(O)C(O)C2O)c2cc3c(c(O)c21)OCO3 (stereo unspecified)	?	-101*	?	-10%
CC(=O)N1CCCc2cc(S(=O)(=O)Nc3cccc(C)c3C)ccc21	?	-15	?	15%
CCOc1ccccc1N1CC(C(=O)NC2CCCCCC2)CC1=O (stereo unspecified)	21%[46.1 µM]	10	0%[46.1 µM]	4%
Clc1ccc(CNC2CCN(Cc3ccccc3)CC2)cc1	10µM*	-2	-18%[46.1 µM]	-26%
COc1cccc(Nc2sc(C(=O)c3ccc(F)cc3)c(N)c2C(=O)NCc2ccc(C)cc2)c1	·	-62*	?	14µM*
CCOc1ccccc1CNC(=O)CCc1cn(C)c2ccccc12	6.3µM*	5	-11%[46.1 µM]	-11%
CCOc1ccc(NS(=O)(=O)c2ccc3c(c2)N(C(C)=O)CCO3)cc1	·	-33	·	16%
Cc1cc(C(=O)N(C)CC(=O)Nc2cccc(F)c2)no1	-10%	-15	5%	-17%
O=C(Nc1cccc(C(=O)O)c1)/C(=C\c1ccccc1)NC(=O)c1ccco1	·	9	·	-20%
Cc1ccc(-c2nnn(CC(=O)N(CC(=O)NC3CCCC3)c3cnc4ccccc4c3)n2)o1	-4%	-103*	-6%	-4%
Oc1[nH]c2ccccc2c1N=Nc1c(F)c(F)c(Cl)c(F)c1F	·	-97*	·	-5%
Cc1ccc(C(=O)N2CCOCC2)cc1[N+](=O)[O-]	14%	-6	4%	-21%
CC(C)(C)C(=O)Cn1c(=N)n(Cc2ccccc2)c2ccccc21	?	-17	3%	-24%
CC1(C)N=C(N)N=C(N)N1c1cccc(CC(=O)Nc2ccccc2)c1	·	-82*	·	-1%
Cc1cccc(Nc2nc(N)nc(CCl)n2)c1C	?	-96*	?	1%
Cc1oc(-c2ccccc2)nc1C(=O)OCC(=O)NCc1ccc(Cl)cc1	·	6	·	-15%
CCNc1ncc2nc(-c3cn(C)c4ccccc34)c(=O)n(-c3ccc(OC)cc3)c2n1	·	·	·	-1%
Cc1ccsc1C1NC(=O)c2ccccc2N1 (stereo unspecified)	?	-7	-10%	18%
Cc1nc2[nH]c(=S)[nH]c2c(=O)[nH]1	15%[46.1 µM]	-64*	9%[46.1 µM]	16%
Cc1nn(Cc2ccccc2)c(Cl)c1/C=C1\NC(=S)NC1=O	14%[46.1 µM]	25	-20%[46.1 µM]	-11%
Cc1ccc(OCc2nnc(SCC(=O)N3CCc4ccccc43)n2C)cc1	-1%[46.1 µM]	21	-1%	-14%
O=C(CNC(=O)C12CC3CC(CC(C3)C1)C2)N1CCN(S(=O)(=O)c2cccs2)CC1	-23%	?	-22%	0%
Cc1nnc(SCC(=O)N(C)C2CCCCC2)n1C	8%	-2	17%	-17%
SMILES	MARV entry inh	HCMV inh	Lassa entry inh	FMDV antiviral
COc1cccc(OCCCN2CCN(S(=O)(=O)c3ccc(NC(C)=O)cc3)CC2)c1	6.5µM*	-81*	8.2µM*	14µM*
COc1ccc(NC(=O)c2cc3ccccc3oc2=O)c(OC)c1	·	13	·	56%
CC1CN(S(=O)(=O)c2cc(C(=O)NCCC3=CCCCC3)ccc2Cl)CC(C)O1 (stereo unspecified)	-26%[46.1 µM]	-82*	?	-18%
CNC(=O)c1sc(N2N=C3/C(=C/c4ccccc4)CCCC3C2c2ccccc2)nc1C (stereo unspecified)	?	-39	?	?
COc1cc(C(=O)NCCSc2ccccc2)cc(OC)c1OC	-5%[46.1 µM]	42	20%[46.1 µM]	-14%
COCCNC(=O)c1c(CSc2ccc(F)cc2)noc1C(=O)NCc1ccccc1	·	6	·	-19%
Cc1ccc(C2C3=C(CC(C)(C)CC3=O)N=C3c4ccccc4C(=O)C32)cc1 (stereo unspecified)	?	-68*	?	?
CC1CCCN(c2ncnc3c2cnn3-c2ccccc2)C1 (stereo unspecified)	·	?	·	-11%
Cc1ccc(S(=O)(=O)NNC(=O)C23CCC(CC2)C3)cc1	·	-26	·	31%
CCOc1ccccc1N(C(=O)CNC(=O)c1ccco1)C(C(=O)NC1CCCC1)c1ccncc1 (stereo unspecified)	-25%[46.1 µM]	-61*	24%	0%
Cc1ccc(-n2[nH]c(=O)c(-c3ccccn3)c2C)cc1	?	?	?	7.1µM*
O=c1c2ccccc2nc(/C=C/c2ccc([N+](=O)[O-])o2)n1-c1ccc(O)cc1	3.2µM*	-100*	?	?
Cc1cccc(NC(=O)N2CCN(Cc3ccc(Cl)cc3)CC2)c1	?	-63*	?	-28%
COc1cc(C2C3=C(COC3=O)Oc3cc4c(cc32)OCO4)cc(OC)c1OC (stereo unspecified)	?	-84*	?	-21%
Cc1ccc(Cl)cc1N(C)C(=O)c1cnc(N2CCOCC2)c2ccccc12	·	-5	-18%[46.1 µM]	-14%
O=C(CNC(=S)N(Cc1ccccc1F)C1CCCCC1)NC1CC1	-2%	-20	3%	9%
CN(C)CC(CCC(CN(C)C)C(=O)c1ccccc1)C(=O)c1ccccc1 (stereo unspecified)	13µM*	·	-31%	28µM*
Fc1cnc(N/N=C/c2ccc(-c3ccc(Br)cc3)o2)nc1N1CCOCC1	0%[46.1 µM]	5	5%[46.1 µM]	-16%
O=C(N/N=C/c1cccnc1)C1CC1(c1ccccc1)c1ccccc1 (stereo unspecified)	?	-67*	-5%	-19%
COC(=O)c1cc(NC(=O)CN(c2ccccc2OC)S(=O)(=O)c2ccccc2)ccc1Cl	?	-28	?	?
N/C(=N\NS(=O)(=O)c1ccccc1)c1ccccn1	9%[46.1 µM]	-19	?	12%
COc1ccc(CNC(=O)c2cc3cc4ccc(C)cc4nc3o2)cc1	?	-11	?	19%
O=C(NCCc1ccccc1)c1ccc(Cl)c(S(=O)(=O)N2CCCC2)c1	·	·	·	-7%
CCCN(CCC)C1=CC(=[N+]2CCCC2)CC(C)(C)C1	?	-101*	10µM*	?
CCN(CC)S(=O)(=O)c1ccc2c(c1)c(=O)c(C(=O)NCCCN(C)c1ccccc1)cn2C	-24%	23	-30%	?
SMILES	MARV entry inh	HCMV inh	Lassa entry inh	FMDV antiviral
CCC1CCCCN1C(=S)NN=C(C)c1ccccn1 (stereo unspecified)	·	-98*	·	·
C=CCNC(=S)/N=c1/ccccn1C	4%	-98*	1%	-9%
COC(=O)[C@H](Cc1ccccc1)NC(=O)N1Cc2ccccc2C[C@H]1C(=O)OC	·	-18	·	-1%
COc1ccccc1Cc1c(-c2ccc(C#N)cc2)nc2c(C)cc(Br)cn12	·	16	·	-16%
Nc1ccccc1C(=O)NNC1=C(C(=O)C(F)(F)F)CCC1	6%[46.1 µM]	-85*	-21%	7%
CCC(=NCC1CCCO1)c1c(O)n(Cc2ccccc2)c(=O)[nH]c1=O (stereo unspecified)	13%	19	1.6µM*	?
